A selection: hits, their analogues and other compounds. The true share with any hit is near 2.4%.
AmpC nodet inh = AmpC beta-lactamase inhibition, detergent-free assay | AmpC nitrocefin hydrolysis, absorbance 480 nm, no detergent | Potency, µM (highest dose often 28.7 µM) | 1.8% of 71,000 active | AID 585
Target sequence (P00811 whole entry, looked up): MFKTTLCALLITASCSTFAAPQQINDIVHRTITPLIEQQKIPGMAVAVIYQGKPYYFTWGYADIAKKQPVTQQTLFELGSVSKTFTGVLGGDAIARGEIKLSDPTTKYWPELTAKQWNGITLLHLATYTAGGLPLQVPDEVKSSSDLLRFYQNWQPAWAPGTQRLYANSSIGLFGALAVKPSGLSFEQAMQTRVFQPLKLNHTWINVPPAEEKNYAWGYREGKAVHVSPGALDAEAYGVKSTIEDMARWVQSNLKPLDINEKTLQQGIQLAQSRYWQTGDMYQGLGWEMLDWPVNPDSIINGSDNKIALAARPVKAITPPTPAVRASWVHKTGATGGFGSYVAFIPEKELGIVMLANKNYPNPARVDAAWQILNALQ
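AmpC in 20 mM phosphate buffer pH 7.0 was preincubated 15 min at room temperature with compounds. Nitrocefin (800 uM stock) was then added and hydrolysis followed at 480 nm every 20 s for 4 min.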
AmpC inh det = AmpC beta-lactamase inhibition, detergent assay; P00811; Potency, µM (top dose mostly 28.7 µM); purified AmpC, nitrocefin hydrolysis with detergent; 0.09% of 71,000 active; active = well fitted curve in the direction sought with a large enough effect; inconclusive = small, poorly fitted or top-dose-only effect
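E. coli AmpC (5.3 nM) in 20 mM phosphate pH 7.0 with 0.01% Triton X-100, preincubated 15 min RT with compound; nitrocefin (2 uL of 800 uM stock) hydrolysis followed by 480 nm absorbance every 20 s over 4 min.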
Prx2 Sm inh = inhibitors of Schistosoma mansoni peroxiredoxin 2; S. mansoni Prx2 activity coupled to TGR/GSH (TGR is thioredoxin glutathione reductase), NADPH fluorescence loss, qHTS; 0.07% of 65,000 active; AID 448; Potency, µM
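Prx2 activity was followed as the loss of NADPH fluorescence (ex 365/em 450 nm), read every 30 sec for 8 min after H2O2 start. The enzyme mix (50 nM Prx2, 25 nM TGR, GSH, NADPH; pH 7.4 phosphate buffer) was incubated with compound for 15 min at room temperature first.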
Anthrax LT inh = blocks cellular internalization of anthrax lethal toxin. Cells, anthrax lethal toxin internalization, FRET ratio (460/530). Potency, µM (doses to about 40 µM), most hits filed as inhibitors. 0.67% of 70,000 active. AID 912; also: nearly all actives have a fitted effect of over 50% in size
Of the large screens only hits and unclear results are named; the others gave an inactive call; [ ] = another dose, or the depositor's remark. Unless noted, calls follow the shape of the full dose curve.

C[C@@H](C(=O)O)c1ccc(C[C@@H]2CCCC2=O)cc1	none
CCCCC#Cc1nc(N)c2ncn([C@@H]3O[C@@H](C(=O)NCC)[C@H](O)[C@@H]3O)c2n1	none
CSc1ccccc1NC(=O)c1ccncc1	none
O=C(C1CCCN1S(=O)(=O)c1cccc2cccnc12)N1CCc2ccccc2C1 (stereo not drawn)	AmpC nodet inh 3.98µM[single pt active]
CC(C)NS(=O)(=O)c1ccc2c(c1)oc(=O)n2C	none
O=C(c1ccc(-c2nnc(-c3ccccc3)o2)cc1)N1CCCCCC1	none
Cc1ccc(C)c(/C(=N\N=C(N)N)C2CC2)c1	none
Cc1cc(=O)oc2cc(NC(=O)C3COc4ccccc4O3)ccc12 (stereo not drawn)	AmpC nodet inh 10µM, Anthrax LT inh inconclusive
Cc1ccc(CCNC(=O)CCNS(=O)(=O)c2ccc3c(c2)c(=O)n(C)c(=O)n3C)cc1	none
CO[C@@H]1COC(=O)[C@@H](CCSC)NC(=O)C/C=C\[C@@H](C)COC(=O)[C@H](C)NC(=O)C/C=C\[C@H]1C	none (no result: AmpC nodet inh, AmpC inh det, Prx2 Sm inh)
O=C1c2ccccc2C(=O)c2c1ccc(N1C(=O)c3ccccc3C1=O)c2-c1c(N2C(=O)c3ccccc3C2=O)ccc2c1C(=O)c1ccccc1C2=O	none
O=c1cc(N2CCc3ccccc3C2)[nH]c(=O)n1-c1ccc(Cl)cc1	AmpC nodet inh 16µM[single pt active]
COc1ccc(S(=O)(=O)n2nc(OC(=O)c3ccc(C)cc3)cc2N)cc1	AmpC nodet inh 13µM
Cc1cccc(CCNC(=O)CN(C)S(=O)(=O)c2ccc3c(c2)c(=O)n(C)c(=O)n3C)c1	AmpC nodet inh 4µM[single pt active]
COCCCNC(=O)CC1Oc2ccccc2NC1=O (stereo not drawn)	Anthrax LT inh inconclusive
O=C(Cn1ncc2c(=O)oc3ccccc3c21)NC1CC1	none
COc1cc(NC(=O)C2CCC(CNc3c(N4CCCCC4)c(=O)c3=O)CC2)cc(OC)c1 (stereo not drawn)	AmpC nodet inh 4µM[single pt active], Anthrax LT inh inconclusive
CC(C)N(Cc1nc(-c2ccccc2)no1)C(=O)COc1ccccc1	AmpC nodet inh 4µM[single pt active], Anthrax LT inh inconclusive
FC(F)(F)c1cc(CO[C@@H]2CCCN[C@H]2c2ccccc2)cc(C(F)(F)F)c1	none
COc1ccc(N2CCN(CCCNC(=O)CC3Oc4ccc(C)cc4NC3=O)CC2)cc1 (stereo not drawn)	AmpC nodet inh 4µM[single pt active], Anthrax LT inh inconclusive
Cc1ccc2nc(-c3ccc(N)cc3)sc2c1S(=O)(=O)O	Anthrax LT inh inconclusive (no result: Prx2 Sm inh)
Cc1cc(Br)ccc1OCC(=O)N(Cc1nc(-c2ccccc2)no1)C(C)C	Anthrax LT inh inconclusive
O=C1CC(O)(C(F)(F)F)Oc2c1ccc1ccccc21 (stereo not drawn)	Anthrax LT inh 10µM (no result: Prx2 Sm inh)
Cc1ccc(S(=O)(=O)Oc2ccc(N=Nc3ccc(-c4ccc(N=Nc5c(O)ccc6cc(S(=O)(=O)O)cc(S(=O)(=O)O)c56)c(C)c4)cc3C)cc2)cc1	AmpC nodet inh 0.316µM, Anthrax LT inh 15.8µM (no result: Prx2 Sm inh)
Nc1nc2c(nc(Br)n2[C@@H]2O[C@H]3COP(=O)(O)O[C@@H]3[C@H]2O)c(=O)[nH]1	none
Cc1ccccc1C	none (no result: Prx2 Sm inh)
CCOC(=O)N1CCN(C(=O)C2CCCN(S(=O)(=O)c3cccnc3)C2)CC1 (stereo not drawn)	AmpC nodet inh 4µM[single pt active]
CCNc1nc(C)cc(COC)c1C#N	none (no result: Prx2 Sm inh)
CCOc1ccccc1-n1nnnc1SCC(=O)Nc1cc2oc3ccccc3c2cc1OC	AmpC nodet inh 6.3µM, Anthrax LT inh inconclusive
CCn1cc(C(=O)NCc2ccc(Cl)cc2)c(=O)c2cc(S(=O)(=O)N3CCOCC3)ccc21	AmpC nodet inh 4µM[single pt active]
Cc1ccccc1-c1nc(CN2CCC(C(=O)NCCCN3CC(C)CC(C)C3)CC2)c(C)o1 (stereo not drawn)	Anthrax LT inh 2.5µM
COCCCNC(=O)Cn1ncc2c(=O)oc3ccccc3c21	none
Cc1ncc(CO)c2cc(S(=O)(=O)c3ccc(F)cc3)c(=O)oc12	AmpC nodet inh 4µM[single pt active], Prx2 Sm inh 17
CCOc1ccc(CN2C(=O)CCC2(C)C(=O)NCc2cccnc2)cc1 (stereo not drawn)	none
COc1cc(NS(=O)(=O)c2ccc(NC(=O)COc3ccccc3C)cc2)nc(OC)n1	AmpC nodet inh 13µM[single pt active]
CC(C)(O)[C@H]1[C@H]2OC(=O)[C@@H]1[C@]1(O)C[C@H]3O[C@]34C(=O)O[C@H]2[C@]14C (tested in a mixture with another compound)	none
CC1CC(C)CN(S(=O)(=O)c2ccc(NC(=O)C3COc4ccccc4O3)cc2)C1 (stereo not drawn)	AmpC nodet inh 16µM[single pt active], Anthrax LT inh inconclusive
O=C(O)C[O][Sb][O]CC(=O)O	none
O=C(Nc1cccc(-c2nc3ccccc3[nH]2)c1)c1cccc(NC(=O)c2ccco2)c1	Anthrax LT inh 16µM (no result: Prx2 Sm inh)
C=C1CC[C@@H](O)C/C1=C/C=C1\CCC[C@]2(C)[C@@H]1CC[C@H]2[C@@H](C)/C=C\[C@@H](C)C(C)C	Anthrax LT inh inconclusive
Cn1cccc1Cc1nnc(SCC(N)=O)n1-c1ccc(F)cc1	AmpC nodet inh 4µM[single pt active]
CCCN(CCc1ccccc1)[C@H]1CCc2c(O)cccc2C1	none
COc1ccccc1CNC(=O)C1CCC(CNc2c(N3CCOCC3)c(=O)c2=O)CC1 (stereo not drawn)	Anthrax LT inh inconclusive
CCOc1ccccc1-n1nnnc1SCC(=O)Nc1cc(C)on1	none
Fc1ccc(C(OCCN2CCN(CCCc3ccccc3)CC2)c2ccc(F)cc2)cc1	Anthrax LT inh inconclusive
CC(C)=CCC/C(C)=C/CO/N=C1/C[C@@H](O)[C@@H](O)[C@@H]2[C@@H]3C(=O)N(Cc4ccc5c(c4)OCO5)C(=O)[C@H]3CC[C@H]12	none (no result: AmpC nodet inh, AmpC inh det, Prx2 Sm inh)
CCOC(=O)C1CCCN(c2c(NCCc3ccc(S(N)(=O)=O)cc3)c(=O)c2=O)C1 (stereo not drawn)	AmpC nodet inh 4µM[single pt active]
CCCC=O	Anthrax LT inh inconclusive (no result: Prx2 Sm inh)
CC1(C(=O)NC2CCCCC2)CCC(=O)N1Cc1cccnc1 (stereo not drawn)	AmpC nodet inh 4µM[single pt active]
O=S(=O)(Nc1ccn(-c2ccccc2)n1)c1ccc(Br)cc1	AmpC nodet inh 5µM, Anthrax LT inh inconclusive (no result: Prx2 Sm inh)
Cc1cc(Cl)ccc1OCC(=O)Nc1ccccc1N1CCOCC1	Anthrax LT inh 16µM
Cc1cccc2c1Oc1ccccc1[C@@H]2NC(=O)c1ccc([N+](=O)[O-])cc1	none
C[C@@H]1[C@H]2CC[C@@H]3[C@@H]4CC=C5C[C@@H](N(C)C)CC[C@]5(C)[C@@H]4CC[C@@]32CN1C	Anthrax LT inh 4µM
CC(C)[C@@]1(NC(=O)[C@@H]2C=C3c4cccc5[nH]cc(c45)C[C@@H]3N(C)C2)O[C@]2(O)[C@H]3CCCN3C(=O)[C@H](Cc3ccccc3)N2C1=O	none
Cc1ccc(C(=N)c2ccccc2Cc2cccc3ccccc23)c2ccccc12	Anthrax LT inh 2.5µM
COC(=O)C(CC(=O)c1ccc(Br)cc1)n1ccnc1 (stereo not drawn)	Anthrax LT inh 13µM
Cc1nc2ccccc2c2oc(C(=O)Nc3ccc4c(c3)OCCO4)cc12	Anthrax LT inh 0.79µM
CN(C)S(=O)(=O)c1ccc(Oc2ccccc2)cc1	none (no result: Anthrax LT inh)
Cc1ccc(-c2nnc(N3CCN(c4ccccn4)CC3)c3ccccc23)cc1	none
O=C(NCc1cccnc1)[C@@H]1[C@@H](C(=O)O)[C@H]2CC[C@@H]1O2	none
CCc1ccc(Cn2nnc(C(=O)Nc3ccc(OC)cc3OC)c2N)cc1	AmpC nodet inh 4µM[single pt active]
BrCC(Br)C1CCC(Br)C(Br)C1 (stereo not drawn)	Anthrax LT inh 16µM (no result: Prx2 Sm inh)
COc1ccc(-c2[nH]ncc2-c2cnn(-c3ccccc3)c2)c(O)c1	Anthrax LT inh 13µM
COc1ccc(NC(=O)Nc2c(C)n(C)n(-c3ccccc3)c2=O)cc1	AmpC nodet inh 4µM[single pt active]

From PubChem
